Compound activity: PubChem, several laboratories
LGR2 inh – inhibitors of bursicon-induced LGR2 CRE-luciferase signal, primary screen, cell-based, HEK293, CRE-luciferase reporter, bursicon stimulation; 0.35% of 380,000 active; bursicon-stimulated, 4 h; inhibition, % at 9.99 µM;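 active = drop in luminescence signal, shown as inhibition above about 50% in the replicate tests, limit read from the data, passing the limit was not always enough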;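 note: agonist challenge used bursicon conditioned medium at about half maximal strength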
TWEAK-Fn14 inh – inhibitors of TWEAK-Fn14 signaling, primary screen, luciferase reporter cells, uHTS; TWEAK-stimulated Fn14 reporter cells, luciferase luminescence, 8 h; 2% of 360,000 active; AID 1159606, 2016; inhibition, % at 10 µM; in the data active = inhibition above about 50%
TROY NFkB inh – inhibitors of TROY-driven NF-kB signaling, primary screen, Q293 LMP1-TROYcd cells, NF-kB luciferase, uHTS; Q293 LMP1-TROYcd NF-kB luciferase reporter, 4 h; inhibition, % at 10 µM; 0.98% of 360,000 active;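 active = compounds whose plate-normalised and pattern-corrected inhibition of the luciferase reporter signal at the single screening dose is 50% or more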
HSP90 refold inh – HSP90 inhibitors, primary screen, cell lysate, luminescence; Heat shock protein HSP 90 (rabbit reticulocyte lysate; luciferase refolding); Rabbit reticulocyte lysate, luciferase refolding luminescence, 3 h; inhibition, % at 5.6 µM; 0.91% of 290,000 active;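 active = inhibition above the screen-wide mean plus 3 SD, computed separately per campaign, cut at about 16% in these data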;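 note: inhibitors lower the luminescence because luciferase stays unfolded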
Of the large screens only hits and unclear results are named; the others gave an inactive call. A selection: hits, their analogues and other compounds. The true share with any hit is near 2.2%.

CCN(CC)c1ccc(/C=C/[N+](=O)[O-])cc1	none
COC(=O)[C@@H]1[C@@H](CO)[C@@H]2Cn3c(ccc(C4=CCCC4)c3=O)[C@H]1N2S(=O)(=O)c1cn(C)cn1	none (no result: TWEAK-Fn14 inh, TROY NFkB inh, HSP90 refold inh)
COc1ccc(-c2ccc([C@H]3[C@@H](CO)N4CCCCN(C(=O)Cc5ccncc5)C[C@H]34)cc2)cc1	none (no result: TWEAK-Fn14 inh, TROY NFkB inh, HSP90 refold inh)
CCOC(=O)[C@]12Cc3cc(OC)ccc3[C@H]1N(C1CCCCC1)C(=O)c1cc(OC)ccc12	LGR2 inh 51, TROY NFkB inh 55 (no result: HSP90 refold inh)
CCOP(=O)(CCP(=O)(OCC)OCC)OCC.C[CH2][Sn]([Cl])([Cl])[CH2]C	TWEAK-Fn14 inh 58 (no result: HSP90 refold inh)
O=C(Cc1ccccc1)N1CCCCN2[C@H](C1)[C@H](c1ccc(C#Cc3ccccc3)cc1)[C@@H]2CO	none (no result: TWEAK-Fn14 inh, TROY NFkB inh, HSP90 refold inh)
CC(=O)OC(C)(C)/C=C/C(=O)C(C)(O)C1C(O)CC2(C)C3CC=C4C(CC(O)C(=O)C4(C)C)C3(C)C(=O)CC12C (stereo unspecified)	LGR2 inh 89, TWEAK-Fn14 inh 63, TROY NFkB inh 61 (no result: HSP90 refold inh)
COc1ccc(-c2ccc([C@@H]3[C@@H](CO)N4CCCCN(C(=O)Cc5ccccc5)C[C@H]34)cc2)cc1	none (no result: TWEAK-Fn14 inh, TROY NFkB inh, HSP90 refold inh)
CC(=O)O[C@@H]1CC[C@]2(C)C3CC[C@]4(C)C(=O)[C@H](O)CC4C3[C@@H](OC(C)=O)C[C@H]2C1 (stereo partly specified)	TWEAK-Fn14 inh 52.8 (no result: HSP90 refold inh)
CCCCCCn1c(N)c(C(=O)NCCN2CCOCC2)c2nc3ccccc3nc21	TWEAK-Fn14 inh 55.8 (no result: LGR2 inh, TROY NFkB inh)
COC(=O)[C@@H]1[C@@H](CO)[C@@H]2Cn3c(ccc(-c4ccccc4OC)c3=O)[C@H]1N2Cc1ccccc1	none (no result: TWEAK-Fn14 inh, TROY NFkB inh, HSP90 refold inh)
Fc1ccc(CNCCc2ccccc2F)cc1	TROY NFkB inh 70
CCCN1[C@@H]2c3ccc(-c4ccccc4)c(=O)n3C[C@H]1[C@H](CO)[C@H]2C(=O)OC	none (no result: TWEAK-Fn14 inh, TROY NFkB inh, HSP90 refold inh)
NC(=S)c1cn(C2OC(CO)C(O)C2O)c2ncnc(N)c12 (stereo unspecified)	LGR2 inh 101.8, TWEAK-Fn14 inh 103.2, TROY NFkB inh 68.4
CC(C)c1ccc(N=Nc2c(O)[nH]c(=O)[nH]c2=O)cc1	none
C/C=C/c1ccc(C2[C@@H]3CN(Cc4cccnc4)C[C@H]2N3)cc1 (stereo partly specified)	none (no result: TWEAK-Fn14 inh, TROY NFkB inh, HSP90 refold inh)
COC(=O)C1=Nc2ccccc2/C1=C\c1c(O)n(-c2ccc(OC)cc2)c(=O)[nH]c1=O	TWEAK-Fn14 inh 65 (no result: LGR2 inh)
CCn1c(O)c(N=Nc2ccc(S(=O)(=O)N3CCOCC3)cc2)c(=O)n(CC)c1=S	TWEAK-Fn14 inh 57
CC(=O)c1c(O)n(-c2cccc(Cl)c2)c(=O)[nH]c1=O (tested in a mixture with another compound)	none
CCC(=O)N1[C@@H]2c3ccc(C4=CCCC4)c(=O)n3C[C@H]1[C@H](CO)[C@H]2C(=O)OC	none (no result: TWEAK-Fn14 inh, TROY NFkB inh, HSP90 refold inh)
CCC1(OC(=O)CN)C(=O)OCc2c1cc1n(c2=O)Cc2cc3ccccc3nc2-1 (stereo unspecified)	LGR2 inh 96, TWEAK-Fn14 inh 82, TROY NFkB inh 69
CC12CC[C@H]3[C@@H](CCC4(O)C[C@H](O)CCC34/C=N/NC(=O)c3ccc(O)cc3)C1(O)CCC2C1=CC(=O)OC1 (stereo partly specified)	none
COc1cccc(CNC2CN3CCC2CC3)c1OC (stereo unspecified)	TWEAK-Fn14 inh 68 (no result: LGR2 inh)
COC(=O)[C@H]1[C@H](CO)[C@H]2Cn3c(ccc(C4=CCCC4)c3=O)[C@@H]1N2CC1CCCCC1	none (no result: TWEAK-Fn14 inh, TROY NFkB inh, HSP90 refold inh)
COc1ccc2c(c1)[nH]c1c(C)nccc12	TWEAK-Fn14 inh 65 (no result: HSP90 refold inh)
CC(=O)OC1C(=O)OCC23CCC4(C)OC4C2OC2CC(OC(=O)C=CC=CC(=O)OCCC1C)C3(C)C21CO1 (stereo unspecified)	LGR2 inh 105, TWEAK-Fn14 inh 99, TROY NFkB inh 84 (no result: HSP90 refold inh)
O=C1C=CC(=O)C2C1C1(Cl)C(Cl)=C(Cl)C2(Cl)C1(Cl)Cl (stereo unspecified)	TWEAK-Fn14 inh 57 (no result: HSP90 refold inh)
CC(C)CC#Cc1ccc([C@H]2[C@@H](CO)N3CCCCN(C(=O)Cc4ccccn4)C[C@H]23)cc1	none (no result: TWEAK-Fn14 inh, TROY NFkB inh, HSP90 refold inh)
CCCCn1c(NC(=O)c2ccco2)c(C(=O)OCC)c2nc3ccccc3nc21	TROY NFkB inh 52 (no result: LGR2 inh)
O=[N+]([O-])c1c(Cl)c(Cl)c(Cl)c(Cl)c1Cl	none (no result: HSP90 refold inh)
O=C(c1ccc(CS(=O)(=O)c2ccc(Br)cc2)o1)N1CCC2(CC1)OCCO2	none (no result: LGR2 inh)
CC12CC[C@H]3[C@@H](CCC4(O)C[C@H](O)CCC34/C=N/NC(=O)c3ccccc3O)C1(O)CCC2C1=CC(=O)OC1 (stereo partly specified)	none
COc1ccc(Br)cc1CN1CCN(C(=O)Cc2ccccc2)CC1	TWEAK-Fn14 inh 82 (no result: LGR2 inh, TROY NFkB inh)
COc1ccc(-c2ccc3n(c2=O)C[C@@H]2[C@@H](CO)[C@H](C(=O)O)[C@H]3N2C(=O)c2ccccc2F)cc1	none (no result: TWEAK-Fn14 inh, TROY NFkB inh, HSP90 refold inh)
CCC(C)C1NC(=O)C(NC(=O)C(CC(C)C)N(C)C(=O)C2CCCN2C(=O)C(C)O)C(C)OC(=O)C(Cc2ccc(OC)cc2)N(C)C(=O)C2CCCN2C(=O)C(CC(C)C)NC(=O)[C@H](C)C(=O)[C@H](C(C)C)OC(=O)CC1O (stereo partly specified)	LGR2 inh 101, TWEAK-Fn14 inh 102, TROY NFkB inh 85 (no result: HSP90 refold inh)
CC1(C)CN=C(NCc2ccccc2)S1	HSP90 refold inh 23
CCOC(=O)[C@]12Cc3cc(C)ccc3[C@H]1N(C(C)C)C(=O)c1ccccc12	LGR2 inh 69 (no result: HSP90 refold inh)
CN(C)c1ccc(/C=C/C=C/c2sc3ccccc3[n+]2C)cc1	none
CCn1nc(-c2cccs2)nc2c(=O)n(C)c(=O)nc1-2	TWEAK-Fn14 inh 73, TROY NFkB inh 66 (no result: LGR2 inh, HSP90 refold inh)
CC(=O)OC1CC(OC2C(O)CC(OC3C(O)CC(OC4CCC5(C)C(CCC6C5CCC5(C)C(C7=CC(=O)OC7)CCC65O)C4)OC3C)OC2C)OC(C)C1OC1OC(CO)C(O)C(O)C1O (stereo unspecified)	LGR2 inh 86, TWEAK-Fn14 inh 80 (no result: HSP90 refold inh)
CC(=O)O[C@H]1CC[C@]2(C)C3CC[C@@]4(C)C(C[C@@H](O)[C@@H]4O)C3[C@@H](OC(C)=O)C[C@H]2C1 (stereo partly specified)	none (no result: HSP90 refold inh)
COC(=O)[C@H]1[C@H](CO)[C@H]2Cn3c(ccc(-c4ccncc4)c3=O)[C@@H]1N2S(=O)(=O)c1ccccc1F	none (no result: TWEAK-Fn14 inh, TROY NFkB inh, HSP90 refold inh)
CCN(CC)S(=O)(=O)c1ccc(NN=C(C#N)C#N)cc1	TWEAK-Fn14 inh 66.6, TROY NFkB inh 63.1 (no result: LGR2 inh)
Cc1nc(-c2cccc(CN(C)C(=O)Oc3ccc([N+](=O)[O-])cc3)c2)no1	none (no result: HSP90 refold inh)
